D1 agonist: human D1 receptor agonism | 360,000 compounds, 1% hits | HEK293 T-REx D1 cells, calcium flux, agonist mode | AID 504660 | P21728 | activation, % at 2 µM; in the data active means activation above about 30%; further: 0% is about no effect
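Inducible HEK293 T-REx D1 cells, force-coupled to calcium signalling, were plated at 4000 cells/well with tetracycline and held overnight at 30 C. After no-wash calcium dye loading, compound-evoked calcium rise over 180 s flagged agonists.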
DRD3 agonist: D3 dopamine receptor (human) agonism. P35462. D3R DiscoveRx beta-arrestin cells, luminescence, 90 min. max activation, %. 410,000 compounds, 0.58% hits. AID 652048; in the data active means max activation above about 30%; further: 0% is about no effect
Target sequence (P35462 whole entry, looked up): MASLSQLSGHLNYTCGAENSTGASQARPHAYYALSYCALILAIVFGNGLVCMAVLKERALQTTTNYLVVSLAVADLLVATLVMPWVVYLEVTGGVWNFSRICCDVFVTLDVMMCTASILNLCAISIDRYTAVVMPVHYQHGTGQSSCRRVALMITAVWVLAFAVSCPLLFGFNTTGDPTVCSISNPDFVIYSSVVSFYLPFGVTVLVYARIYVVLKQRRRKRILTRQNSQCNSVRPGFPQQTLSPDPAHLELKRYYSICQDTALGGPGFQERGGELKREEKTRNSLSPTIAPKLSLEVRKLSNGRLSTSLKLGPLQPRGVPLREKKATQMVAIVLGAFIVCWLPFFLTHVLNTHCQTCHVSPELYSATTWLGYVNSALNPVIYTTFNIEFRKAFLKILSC
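Agonist-mode cell screen: cells plated at 1500/well and incubated overnight at 37 °C, then exposed to library compounds for 90 min at 37 °C. Detection reagent was added for 30–60 min at room temperature, and luminescence was read.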
DRD3 antagonist: D3 dopamine receptor (human) antagonism. D3R cells, DiscoveRx beta-arrestin luminescence, antagonist mode; stronger effect = lower value. max response, negative = inhibition, %. 360,000 compounds, 2.5% hits. AID 652054; in the data active means max response below about -50%; inconclusive means no clear call, values can overlap the other calls; further: on the % scale 0 is the no-effect control and ±100 the full control effect
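Cells plated overnight at 1500 cells/well, then exposed to library compounds with dopamine controls for 90 minutes at 37 degrees C. DiscoveRx reagent added for 30–60 minutes at room temperature; luminescence read, quantitative HTS format.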
D1 potentiator: enhances dopamine response at the human D1 receptor | P21728 | HEK293 TREx D1 cells, calcium flux, dopamine EC20 potentiation | potentiation, % at 10 µM | 360,000 compounds, 0.036% hits | AID 504651; in the data active means potentiation above about 30%; further: 0% is about no effect
D1 antag: human D1 dopamine receptor antagonism; P21728; HEK293 TREx D1 cells, calcium flux, dopamine EC80; stronger effect = lower value; activity change, negative = inhibition, % at 10 µM; 360,000 compounds, 3.2% hits; AID 504652; in the data active means activity change below about -30%; further: on the % scale 0 is the no-effect control and ±100 the full control effect
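Tetracycline-induced HEK293 Trex D1 cells, force-coupled to calcium, dye-loaded; compounds added and read 180 s, then EC80 dopamine added and calcium flux tracked kinetically another 180 s.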
Starred values were filed as active, the others as inactive; ? = inconclusive; nt = no result shown; ! = not active in a repeat. The list is not random: actives were taken first. Their share in the collection is about 6%.

SMILES	D1 agonist	DRD3 agonist	DRD3 antagonist	D1 potentiator	D1 antag
Cc1cc(NC(=O)CS(=O)c2cn(Cc3cccc(Cl)c3)c3ccccc23)no1 (configuration not stated)	nt	-4.8	0.0	nt	nt
Cn1c(=O)c([N+](=O)[O-])c(Cl)c2ccccc21	1.8	-21.4	-84.8*	-0.1	-21.8
CSc1ccc(/C=C/c2nc3ccccc3n2S(=O)(=O)c2ccc(Br)cc2)cc1	9.2	-9.9	nt	0.7	-30.2*
CCCn1c(=O)c2sccc2n2c(CCCC(=O)Nc3ccccc3OCC)nnc12	1.0	6.7	nt	0.6	-0.6
COc1ccc(NC(=O)CN2CCc3ccccc3C2)cc1OC	7.7	-12.0	-7.9	-1.8	-6.2
COc1ccccc1-c1ccc(SCc2ccccc2)nn1	5.0	3.7	2.4	-4.5	-22.6
COC(=O)C(NC(=O)c1ccccc1C)(Nc1ncc(S(=O)(=O)c2ccc([N+](=O)[O-])cc2)s1)C(F)(F)F (configuration not stated)	12.8	-6.6	-77.4*	-3.5	-17.2
Cc1cc(C)cc(-n2c(C)cc(/C=N\NC(=O)COc3cccc4cccnc34)c2C)c1	45.1*	1.0	20.9	3.0	11.0
Cc1ccccc1OCc1n[nH]c(=S)n1-c1cccc(Cl)c1	6.1	-2.9	-4.7	-5.5	-14.0
CSCCC(C(=O)Nc1c(C)cccc1C)n1c(-c2cc(C)cs2)nc2ccccc21 (configuration not stated)	nt	-20.7	-65.7*	nt	nt
CC(C)c1ccc(-c2noc(SCC(=O)N3CCCCC3)n2)cc1	10.8	2.2	nt	-2.2	-1.7
CN(C)c1cccc(C(=O)N/C=C/n2cnc3cc(C(F)(F)F)ccc32)c1	0.0	-4.0	2.8	5.0	-39.1*
CCc1ccccc1N(C)C(=O)c1nn(-c2ccc(OC)cc2)c(=O)c2c1c1ccccc1n2C	5.5	13.3	nt	-0.2	5.6
COc1ccc(/C=N/NC(=O)C[n+]2ccccc2)c(OC)c1OC	0.6	-12.0	-50.7*	0.8	-2.7
CC1(C)C(C#N)=C(N)OC2=C1C(=O)CCC2	1.0	1.9	-5.9	-2.0	-15.0
O=C(Nc1ccc(Oc2cccc(C(F)(F)F)c2)nc1)c1ccccc1	15.3	2.9	20.6	-2.3	-22.2
CSc1nc(-c2ccccc2)[nH]c(=S)c1C(C)=O	2.4	-8.3	-93.4*	-0.3	0.3
CCOC(=O)[C@@H](N)CS	nt	-28.8	nt	nt	nt
O=C(CNc1ccc2c(c1)OCO2)N/N=C\c1cn(Cc2ccc(F)cc2)c2ccccc12	3.3	nt	nt	-4.3	-40.8*
Cc1cn([C@H]2C[C@H](O)[C@@H](/C=C/C(=O)NCCc3cccnc3)O2)c(=O)[nH]c1=O	nt	58.9*	-22.9	nt	nt
CCOc1cc(NCc2ccccc2)c2ncn(C(C)C)c2c1	nt	-11.8	0.0	nt	nt
Cc1csc2nc(COC(=O)c3ccc(F)cc3)cc(=O)n12	5.9	-8.0	nt	-6.5	-37.7*
CC(C)(C)c1ccc(C(=O)NC2CCN(Cc3ccccc3)CC2)cc1	13.4	-8.4	-118.3*	-10.6	-1.5
COc1ccc(-c2n[nH]c(=S)n2C2CCCCC2)cc1	2.1	1.3	-26.3	10.7	43.1
O=C(NC1CCN(Cc2ccccc2)CC1)C12CC3CC(CC(C3)C1)C2	6.9	-9.3	-87.6*	-0.9	10.4
SMILES	D1 agonist	DRD3 agonist	DRD3 antagonist	D1 potentiator	D1 antag
CCC(C)[C@H]1O[C@]2(C=C[C@@H]1C)C[C@@H]1C[C@@H](C/C=C(\C)[C@@H](O[C@H]3C[C@H](OC)[C@@H](O[C@H]4C[C@H](OC)[C@H](NC(C)=O)[C@H](C)O4)[C@H](C)O3)[C@@H](C)/C=C/C=C3\CO[C@@H]4[C@H](O)C(C)=C[C@@H](C(=O)O1)[C@]34O)O2 (some centres not stated)	nt	13.2	nt	nt	nt
Cc1ccccc1CC(=O)NCCN1CCCCC1	2.5	-8.2	-9.6	-0.3	1.8
CCc1nc2ccc(C(=O)NCCCN3CCN(c4ccccc4F)CC3)cc2nc1CC	1.5	18.2	-66.1*	-8.4	-32.0*
COc1ccccc1-c1cc(C(F)(F)F)nc(S(=O)(=O)CCCC(=O)NC(C)C)n1	0.4	-0.5	-67.4*	-2.1	-6.2
O=C(Nc1ccc(Cl)c(Cl)c1)c1cccc(S(=O)(=O)NCc2cccnc2)c1	9.1	-7.7	12.6	-4.1	-30.8*
Cc1ccc(-c2nnc(Nc3ccc(Br)cc3)c3ccccc23)cc1S(=O)(=O)NCC1CCCO1 (configuration not stated)	-1.7	-4.9	nt	-1.6	-20.7
CC(=O)OCCn1c(C)[n+](CCOC(C)=O)c2cc(Cl)c(Cl)cc21	0.4	2.7	-0.9	-8.5	11.9
CN(C)S(=O)(=O)Nc1ccc(-c2cn3ccsc3n2)cc1	1.0	2.5	nt	-1.7	6.6
N#CCCN(CCN1CCCC1)S(=O)(=O)c1ccc(-c2ccc([N+](=O)[O-])cc2)cc1	38.9*	-1.4	6.2	-6.5	0.0
COc1cc(OC)cc(-c2c(-c3cccs3)c3cc(-c4ccn[nH]4)ccc3n2C)c1	10.0	37.2*	32.3	-0.7	nt
Cn1c(CSc2nc3ccccc3s2)n[nH]c1=S	0.2	1.3	-64.7*	-10.6	4.6
CCc1ccc(-c2cn3c(n2)sc2cc(C(=O)NCCC4=CCCCC4)ccc23)cc1	-1.2	-1.9	nt	-0.7	18.4
COc1ccccc1OCCOCCOc1ccccc1Cl	1.0	7.2	3.5	-3.0	0.2
COc1ccccc1-c1cc(C(F)(F)F)nc(S(=O)(=O)CCCC(=O)Nc2cc(C)on2)n1	3.5	-0.8	-82.5*	-2.2	-4.9
CCOC(=O)c1nnc(-c2ccc(C)cc2)nc1Sc1ccccc1Cl	6.6	5.7	-84.8*	-4.6	2.9
O=C(Cc1ccccc1)NCCN1CCCC1	3.7	-25.9	1.4	-10.7	-39.3*
N#Cc1c(Nc2ccccc2)[n+]([O-])c2ccc(Cl)cc2[n+]1[O-]	nt	-23.3	-54.6*	nt	nt
CCN1C(=O)[C@H]2[C@H]3CN=C(SCc4ccc(Cl)cc4)N3[C@@](C)(C(=O)OC)[C@H]2C1=O	nt	-2.3	11.2	nt	nt
O=C1NC(=O)C2(CCCc3c([N+](=O)[O-])cccc32)N1 (configuration not stated)	nt	7.0	21.6	nt	nt
Cc1ccc(Oc2coc3cc(OCC(=O)NC4CCCCC4)ccc3c2=O)cc1	0.7	3.9	nt	-1.5	-0.9
O=C1CC(=O)OC(c2ccc([N+](=O)[O-])cc2)O1	nt	-10.0	-86.6*	nt	nt
Cc1ccc(CNC(=O)CN2C(=O)COc3ccc(S(=O)(=O)N4CCCCC4)cc32)o1	0.0	-2.9	-26.0	-3.5	6.3
CCCCOc1ccc(OCCCN2CCOCC2)cc1	5.3	87.3*!	4.9	-3.9	12.7
COc1cc(-c2cc(C(=O)OCC(=O)NC3CC3)c3ccccc3n2)cc(OC)c1OC	nt	32.5*	58.4	nt	nt
Cc1cc(C)c2c(CC(=O)NCCc3ccccc3)coc2c1	-0.3	34.3*	-4.9	1.0	5.1
